Pol kappa inh = DNA polymerase kappa (human) inhibition; Q9UBT6; purified Pol kappa, fluorescent DNA synthesis assay, 10 min; Potency, µM (series often up to 107 µM), for the others: at the top dose activity, negative = inhibition, usual class: inhibitors; 0.53% of 400,000 active; AID 588579; also: % is scaled to controls: 0 for no effect and ±100 for the full control effect
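Activity was followed as the change in fluorescence between reads at 0 and 10 min after starting the reaction with 50 nM substrate. Beforehand, 10 nM polymerase had been preincubated with compound for 15 min at room temperature.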
Pol beta inh = blocks human DNA polymerase beta activity; P06746; Pol beta primer extension/strand displacement, fluorescence kinetic; Potency, µM (doses to about 114 µM), for the others: at the top dose activity change, negative = inhibition, hits mostly inhibitors; 1.3% of 340,000 active; AID 485314; also: % is scaled to controls: 0 for no effect and ±100 for the full control effect
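Preincubation: enzyme (10 nM) with compound, 15 min, RT. Reaction: substrate added to 50 nM final. Reads: 0 and 10 min. Analysis: normalized, Hill fit.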
WRN inhibitor = WRN helicase (human) inhibition | Q14191 | AID 651768 | WRN helicase unwinding, fluorescent forked duplex, kinetic | Potency, µM (top dose mostly 114 µM), for the others: at the top dose activity change, negative = inhibition, usual class: inhibitors | 0.46% of 360,000 active; also: % is scaled to controls: 0 for no effect and ±100 for the full control effect; nearly all actives have a fitted effect of over 55% in size
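Primary qHTS, 1536-well format. 20 nM WRN + compound, 15 min RT; start with 100 nM forked fluorophore/quencher duplex, 2 mM ATP (final); kinetic read ex 525/em 598 nm.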
POLI inh = DNA polymerase iota (human) inhibition; Q9UNA4; Pol iota fluorescent replication assay, 10 min; Potency, µM (titrated, usually from 115 µM), without a hit: top-dose activity, negative = inhibition, hits mostly inhibitors; 1% of 390,000 active; AID 588590
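Fluorescent replication assay read twice, at 0 min and 10 min after adding 50 nM (final) substrate. Enzyme (10 nM) and compounds were first incubated 15 min at room temperature; enzyme-free buffer wells were negative controls.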
Pol eta inh = inhibitors of human DNA polymerase eta. recombinant Pol eta, fluorescent DNA replication assay. Q9Y253. AID 588591. 1.2% of 390,000 active. Potency, µM (top dose mostly 114 µM), inactives show at the top dose activity change, negative = inhibition, hits mostly inhibitors; also: % is scaled to controls: 0 for no effect and ±100 for the full control effect
Target sequence (Q9Y253 whole entry, looked up): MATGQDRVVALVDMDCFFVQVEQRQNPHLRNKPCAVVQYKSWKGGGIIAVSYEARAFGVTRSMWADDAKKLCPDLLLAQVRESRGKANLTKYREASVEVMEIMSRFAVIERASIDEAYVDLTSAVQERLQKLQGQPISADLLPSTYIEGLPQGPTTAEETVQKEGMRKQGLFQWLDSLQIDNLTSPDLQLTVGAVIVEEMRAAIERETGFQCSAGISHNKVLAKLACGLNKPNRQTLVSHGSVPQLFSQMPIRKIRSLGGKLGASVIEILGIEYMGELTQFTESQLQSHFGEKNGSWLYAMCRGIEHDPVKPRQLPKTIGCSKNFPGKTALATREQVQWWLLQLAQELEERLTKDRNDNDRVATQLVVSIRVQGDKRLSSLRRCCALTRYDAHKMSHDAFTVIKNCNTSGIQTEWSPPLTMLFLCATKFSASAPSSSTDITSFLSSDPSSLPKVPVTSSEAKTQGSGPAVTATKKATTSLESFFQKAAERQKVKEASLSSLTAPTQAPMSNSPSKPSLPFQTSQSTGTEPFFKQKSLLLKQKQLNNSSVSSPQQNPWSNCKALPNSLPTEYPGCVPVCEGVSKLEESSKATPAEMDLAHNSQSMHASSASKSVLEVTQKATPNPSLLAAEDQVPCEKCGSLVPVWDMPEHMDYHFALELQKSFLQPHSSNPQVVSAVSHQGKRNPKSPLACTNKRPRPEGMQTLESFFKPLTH
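Pol eta (10 nM) was preincubated with compounds for 15 min at room temperature, after which fluorescent replication substrate (50 nM final) was added to start the reaction. Fluorescence was read kinetically at 0 and 10 min.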
FEN1 inh = blocks human flap endonuclease 1. P39748. Recombinant FEN1 flap cleavage, fluorescence, 15 min. Potency, µM (series often up to 114 µM), for the others: top-dose activity change, negative = inhibition, most hits filed as inhibitors. 0.35% of 390,000 active. AID 588795; also: % is scaled to controls: 0 for no effect and ±100 for the full control effect; nearly all actives have a fitted effect of over 65% in size
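Compounds are tested as a concentration series against 10 nM FEN1; after a 15 min room-temperature preincubation, 50 nM substrate starts cleavage, with plate reads at 0 and 15 min. Normalized responses are fitted by a Hill equation.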
Starred values were filed as active, the others as inactive; ? = inconclusive; . = not tested or not shown; ! = repeats disagree; [ ] = dose if it differs, or a comment. Compounds with a hit are over-represented: about 2.4% of the library has one in this group of screens. Calls follow the shape of the dose curve; as a rule, active = well fitted curve in the direction sought with a large enough effect; inconclusive = small, poorly fitted or top-dose-only effect, or another doubt; inactive = no such curve, though single readings can be large; an effect the other way counts as inactive or inconclusive. Potency is read from the fitted curve at half-maximal effect.

SMILES | Pol kappa inh | Pol beta inh | WRN inhibitor | POLI inh | Pol eta inh | FEN1 inh
O=c1cc(-c2ccc(O)cc2)oc2c(-c3c(O)cc(O)c4c(=O)cc(-c5ccc(O)cc5)oc34)c(O)cc(O)c12 | ? | . | -10.9% | ? | 25.1µM* | ?
O=C(O)CCN1C(=O)/C(=C\c2cccc(OCC(=O)Nc3ccc(Cl)cc3)c2)SC1=S | ? | 56.2µM* | -32.0% | ? | 0.8% | 0.0%
Cn1c(SCC(=O)c2cc(Cl)c(Cl)s2)nnc1-c1ccco1 | 31.6µM* | 20µM* | ? | 15.8µM* | ? | -21.0%
CCC(=O)Nc1ccc(S(=O)(=O)NCc2cccn2Cc2cccc(C)c2)cc1 | -10.6%[60.1 µM] | 24.8% | . | 89.1µM* | -18.4% | -20.9%
COC(=O)C1[C@H]2SC(C)(C)C(C(=O)OC)N2C(=O)N1Cc1ccccc1 (some centres not stated) | -10.6% | . | . | 5.9% | . | -1.0%
O=C(/C=C/c1ccco1)c1ccccc1O | 3.4% | 1.9% | 5.3%[57.1 µM] | 49.7% | -12.5% | 8.6%
O=C(Cn1cc(C(F)(F)F)ccc1=O)Nc1ccc(N2CCOCC2)cc1 | -0.1% | -5.0% | 4.5% | 94.5% | -26.5% | 2.1%
NC1=NC(=O)/C(=C\c2ccc(-c3ccccc3[N+](=O)[O-])o2)S1 | ? | . | . | 20µM* | . | ?
CN(C)CCn1nnnc1SCC1=C(C(=O)O)N2C(=O)[C@@H](NC(=O)Cc3csc(N)n3)[C@H]2SC1 | 50.1µM* | . | -14.6% | 14.1µM* | ? | ?
Cc1cccc2nc(CSCc3ccco3)cn12 | -27.6% | 39.8µM* | -21.1%[57.1 µM] | ? | 20µM* | -4.2%
CN(C)CC[C@H](c1ccc(Br)cc1)c1ccccn1 | -3.2%[12 µM] | . | . | . | . | .
OC[C@H]1NC[C@H](O)[C@@H](O)[C@@H]1O | -3.0%[60.1 µM] | . | . | . | . | .
O=C(CSCCSCC(=O)c1ccco1)c1ccco1 | . | 28.2µM* | . | . | . | .
COc1cc(O)c2c(c1)oc(=O)c1c3cc(O)c(O)cc3oc21 | 0.752µM* | . | . | . | . | .
Oc1ccc(-c2cn3ccccc3n2)cc1O | 10.5% | 0.0% | -9.7% | 11.2% | -12.0% | 10.0%
CN(c1ccc(/C=C/c2ccccc2)cc1)P1(=O)NCCCO1 (configuration not stated) | -20.3% | . | . | 24.4% | . | -12.9%
CCOc1ccc(C(Nc2cccnc2)c2cc(Cl)c3cccnc3c2O)cc1 (configuration not stated) | -9.3% | 6.0% | -4.6% | 48.3% | ? | ?
COc1ccc(OC)c(/C=N/NC(=O)c2cc3c(OC)cccc3[nH]2)c1 | -16.0% | -10.1% | -28.0% | 18.9% | -19.3% | -33.3%
CCc1cc(C(=O)/C=C/c2cc3c(cc2C)OCCO3)c(O)cc1O | -3.5% | . | . | 16.0% | . | 2.9%
O=C(NCc1ccco1)c1ccc(Cl)c(S(=O)(=O)N2CCCC2)c1 | -28.1% | . | -16.1% | 35.5µM* | ? | 14.0%
O=C(Nc1nncs1)c1cc2c(s1)CCC2 | -1.1% | -10.1% | -14.1% | -3.7% | -2.1% | 17.1%
O=C1c2c(O)cc(O)cc2OC(c2ccc(O)c(O)c2)C1O (configuration not stated) | 5.97µM* | 1.89µM* | . | 3.98µM* | 5.62µM* | .
CCOC(=O)C(=O)Nc1ccc(S(=O)(=O)Nc2ncccn2)cc1 | -12.9% | 89.1µM* | -4.5% | -11.3% | -4.5% | -6.0%
COc1ccc(-c2ccc(CCC(=O)O)n2NC(N)=O)cc1 | -9.3% | 6.4% | -5.3% | 2.5% | -4.5% | 2.2%
Cc1oc2c(O)c(O)ccc2c(=O)c1-c1cnn(-c2ccccc2)c1 | 39.8µM* | 2.6% | -34.7%[57.1 µM] | ? | ? | 11.5%
SMILES | Pol kappa inh | Pol beta inh | WRN inhibitor | POLI inh | Pol eta inh | FEN1 inh
CC(=O)c1cccc(NC(=O)c2cc(-c3ccc(Cl)s3)nc3ccccc23)c1 | 9.8% | 11.3% | . | 17.2% | -9.8% | 5.5%
O=C(NCc1ccco1)c1cc2c(s1)CSC2 | 11.2µM* | 14.1µM* | 17.8µM* | ? | 20µM* | 50.1µM*
Cc1ccc(NC(=O)COC(=O)/C=C/c2ccc(Br)o2)cc1S(=O)(=O)N(C)C | ? | -25.3% | -5.8%[11.6 µM] | 44.7µM* | 5.5% | -26.3%
C=CCOc1cccc(/C=C\c2nc(O)c([N+](=O)[O-])c(=O)[nH]2)c1 | -4.0% | -22.3% | -15.6%[57.1 µM] | ? | -11.1% | -21.7%
COc1cc(/C=C2/C(=N)N3OC(C)=CC3=NC2=O)ccc1OC(=O)c1ccco1 | -18.7% | -12.3% | -8.4%[57.1 µM] | 25.3% | 2.7% | -5.2%
CC1C(=O)OC2CC34C5CC(C(C)(C)C)C36C(OC(=O)C6O)OC4(C(=O)O5)C21O (configuration not stated) | -4.4%[19.4 µM] | . | . | . | . | .
CN(C)c1ccc(/C=C/c2ccnc3ccc(I)cc23)cc1 | -20.8% | . | . | 2.6% | . | -4.4%
NC(=O)c1ccsc1NC(=O)COC(=O)c1c(F)cccc1Cl | -2.6% | . | 2.7% | -16.8% | -10.8% | -17.3%
N#Cc1sc2nc(-c3ccccc3)cc(-c3ccco3)c2c1N | 50.1µM* | 39.8µM* | 35.5µM* | 0.794µM* | 8.91µM* | ?

Source: PubChem (National Center for Advancing Translational Sciences (NCATS))
